Compounds with a hit are over-represented: about 2.4% of the library has one in this group of screens.
D2 ag-1 – activates the human D2 dopamine receptor; P14416; DiscoveRx PathHunter D2 beta-arrestin, luminescence, 90 min; 100% = 57 uM dopamine signal; activation, % (test concentration not listed); 0.084% of 360,000 active; AID 624465; in the data active = activation above about 40%; inconclusive = between about 15% and that limit
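Agonist mode: compounds alone added to overnight-plated D2 PathHunter cells for 90 min at 37 C, with 57 uM final dopamine (EC100) defining full response. Beta-arrestin recruitment detected by chemiluminescent reagent, read after 1 h at ambient temperature.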
D2 ag-2 – activates the human D2 dopamine receptor. P14416. 0.53% of 340,000 active. activation, % at 2 µM. HEK293 T-REx D2 cells, calcium flux agonist mode;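 active = activation over 3 SD above normal in the single-dose calcium agonist read, cut at about 30% in these data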; also: 0% is about no effect
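In this primary screen, compounds producing a positive calcium signal within 180 s of addition to tetracycline-induced, force-coupled HEK293 Trex D2 cells are flagged; cells are dye-loaded with a no-wash calcium kit beforehand.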
D2 PAM-1 – human D2 receptor positive allosteric modulation | P14416 | DiscoveRx D2 beta-arrestin cells, luminescence, 90 min; 100% = 57 uM dopamine signal | potentiation, % (no concentration beside the values) | 0.23% of 360,000 active | AID 624464; in the data active = potentiation above about 50%; inconclusive = mostly about 30% to 49%
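D2 cells co-treated with compound plus 50 nM dopamine (EC20) for 90 min at 37 deg C to detect potentiation. Beta-arrestin recruitment was read as enzyme-fragment luminescence after 1 h at ambient temperature. Full response was set by 57 uM dopamine.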
D2 PAM-2 – positively modulates the human D2 dopamine receptor allosterically. P14416. HEK293 T-REx D2, calcium flux, EC20 dopamine potentiation. potentiation, % at 10 µM. 0.34% of 340,000 active. AID 485347;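 active = potentiation over 3 SD above the plate norm, cut at about 30% in these data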; also: 0% is about no effect
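Tetracycline-induced HEK293 T-REx cells force-coupled to calcium signalling expressed D2; compounds were pin-added after a 10 s baseline, read kinetically 180 s, then an EC20 dopamine challenge followed with a further 180 s calcium read.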
D2 antagonist – antagonists of human D2 dopamine receptor. P14416. HEK293 TREx D2 cells, calcium flux, dopamine EC80. inhibition, % at 10 µM. 2% of 340,000 active. AID 485344; in the data active = inhibition above about 30%; inactive = below that, where a call was filed; also: 0% is about no effect
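Calcium mobilization kinetics were recorded at 1 s intervals in tetracycline-induced HEK293 T-REx D2 cells, first for 180 s after compound addition and then 180 s after EC80 dopamine.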
D3 arrestin ag – activates human D3 dopamine receptor beta-arrestin recruitment. shares compounds with D2 ag-2. DiscoveRx D3 beta-arrestin cells, luminescence, 90 min. Potency, µM (series often up to 76.9 µM), for inactives: at the highest dose activation, usual class: activators. 4% of 2,300 active. AID 720506;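 also: potency is read from the fitted curve at half-maximal effect; 100% = dopamine control response; nearly all actives have a fitted effect of over 70% in size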
Target sequence (P35462 whole entry, looked up): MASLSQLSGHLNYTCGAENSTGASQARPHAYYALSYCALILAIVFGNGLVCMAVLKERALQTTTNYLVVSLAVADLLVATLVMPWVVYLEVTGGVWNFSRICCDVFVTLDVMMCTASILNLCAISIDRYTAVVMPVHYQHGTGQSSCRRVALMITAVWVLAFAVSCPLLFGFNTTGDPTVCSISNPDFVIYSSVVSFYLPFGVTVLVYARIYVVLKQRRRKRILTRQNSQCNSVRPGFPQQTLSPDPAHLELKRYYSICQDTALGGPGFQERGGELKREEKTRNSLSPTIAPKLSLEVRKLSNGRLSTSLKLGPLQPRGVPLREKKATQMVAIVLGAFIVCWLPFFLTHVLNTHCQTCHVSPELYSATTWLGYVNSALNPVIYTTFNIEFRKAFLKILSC
D2 ag-3 – activates human D2 dopamine receptor in D3 counterscreen. 5.9% of 2,300 active. shares compounds with D2 ag-2. DiscoveRx PathHunter D2 beta-arrestin, luminescence, 90 min; response scale: percent relative to full dopamine signal. Potency, µM (highest dose often 76.9 µM), without a hit: at the highest dose activation, most hits filed as activators; also: potency is read from the fitted curve at half-maximal effect; % of control where 0% means no effect; nearly all actives have a fitted effect of over 70% in size
* = called active by the depositor; ? = inconclusive; / = no result given; ! = a repeat was not active. Unless noted, calls follow the shape of the dose curve; as a rule, active = well fitted activation curve with a large enough effect; inconclusive = small, poorly fitted or top-dose-only effect; inactive = flat fitted curve, though single readings scatter.

SMILES | D2 ag-1 | D2 ag-2 | D2 PAM-1 | D2 PAM-2 | D2 antagonist | D3 arrestin ag | D2 ag-3
OC(COCc1ccc(Cl)cc1)CN1CC=C(c2ccccc2)CC1 (stereo unspecified) | 83.0* | -0.2 | 70.9*! | 16.8 | 84.7* | 50.1µM* | 44.7µM*
COC(=O)C1=C(c2c(C)noc2C)C[C@@H]2CC[C@H]1N2C(=O)NC(C)C | -1.4 | 0.4 | -2.8 | -1.2 | 41.8* | -6.7% | -1.4%
Nc1ncn[nH]1 | -4.2 | / | -4.6 | / | / | / | /
CS(=O)(=O)c1ccc(C2=C(CNC(=O)c3nccs3)[C@H]3CC[C@@H](C2)N3CCOc2ccccc2)cc1 | -3.6 | / | -16.0 | / | / | / | /
COC(=O)C1=C(c2ccc(-c3ccccc3)c(F)c2)C[C@@H]2CC[C@H]1N2C(=O)N1CCCCC1 | -1.4 | 0.5 | -17.4 | -4.1 | -5.4 | -8.7% | 10.8%
CCCCc1ccc2[nH]cc(CCN)c2c1 | 14.8 | 43.7* | -13.1 | -19.9 | 14.2 | -3.2% | ?
O=C(CCN1C(=O)COc2ccccc21)N1CCC2(CC1)OCCO2 | 1.4 | 55.8* | 0.4 | -18.6 | -0.2 | -7.7% | -4.3%
C1=C(c2ccccc2)CCNC1 | -1.7 | 40.0* | -8.8 | -29.5 | 42.9* | -8.8% | 0.8%
CC(C)C[C@H]1C(=O)N2CCCC2[C@]2(O)O[C@](NC(=O)[C@@H]3C=C4c5cccc6[nH]cc(c56)CC4N(C)C3)(C(C)C)C(=O)N12 (stereo partly specified) | 122.2* | 73.1* | 54.3* | -27.5 | 78.1* | ? | 0.282µM*
CCCC1(CC(C)C)C(=O)NC(=S)NC1=O | 1.4 | / | -14.9 | / | / | / | /
COc1cc2c(cc1OC)-c1c3c(cc4c1[C@@H](C2)N(C)CC4)OCO3 | 4.5 | 0.0 | -26.4 | -10.9 | 4.3 | / | /
CCOc1ccc(CN(CCc2ccc3c(c2)OCO3)Cc2ccc(CC)cc2)cc1 | / | 3.9 | / | 0.2 | / | / | /
Cc1ccc(NC(=O)CN2C(=O)CN=C(c3ccccc3)c3ccccc32)cc1Cl | / | -0.3 | / | -10.9 | / | / | /
Cc1cc(C)cc(OCC(=O)Nc2ccc(Cl)cc2C(=O)c2ccccc2)c1 | / | -1.5 | / | -7.6 | / | / | /
O=[N+]([O-])c1cccc(CCl)c1 | -6.4 | 0.0 | -30.1 | -4.0 | -0.1 | / | /
OC(CN1CC=C(c2ccccc2)CC1)c1ccccc1 (stereo unspecified) | 2.7 | 76.6* | -10.8 | -31.2 | 74.6* | ? | ?

Assay outcomes as filed in PubChem BioAssay.
